# Most compounds without a hit are left out; they make up all but 3.4% or so of the library.
# FBW7 act: activators of human E3 ligase FBW7 | AlphaScreen FBW7–phospho-cyclin E peptide binding, activator screen | Q969H0 | normalized activity (activation), % at 26.1 µM | hit rate 0.13% among 650,000; in the data active means normalized activity above about 1.9%;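 further: purified mutant Fbw7 with reduced substrate affinity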
# Target sequence (Q969H0 whole entry, looked up): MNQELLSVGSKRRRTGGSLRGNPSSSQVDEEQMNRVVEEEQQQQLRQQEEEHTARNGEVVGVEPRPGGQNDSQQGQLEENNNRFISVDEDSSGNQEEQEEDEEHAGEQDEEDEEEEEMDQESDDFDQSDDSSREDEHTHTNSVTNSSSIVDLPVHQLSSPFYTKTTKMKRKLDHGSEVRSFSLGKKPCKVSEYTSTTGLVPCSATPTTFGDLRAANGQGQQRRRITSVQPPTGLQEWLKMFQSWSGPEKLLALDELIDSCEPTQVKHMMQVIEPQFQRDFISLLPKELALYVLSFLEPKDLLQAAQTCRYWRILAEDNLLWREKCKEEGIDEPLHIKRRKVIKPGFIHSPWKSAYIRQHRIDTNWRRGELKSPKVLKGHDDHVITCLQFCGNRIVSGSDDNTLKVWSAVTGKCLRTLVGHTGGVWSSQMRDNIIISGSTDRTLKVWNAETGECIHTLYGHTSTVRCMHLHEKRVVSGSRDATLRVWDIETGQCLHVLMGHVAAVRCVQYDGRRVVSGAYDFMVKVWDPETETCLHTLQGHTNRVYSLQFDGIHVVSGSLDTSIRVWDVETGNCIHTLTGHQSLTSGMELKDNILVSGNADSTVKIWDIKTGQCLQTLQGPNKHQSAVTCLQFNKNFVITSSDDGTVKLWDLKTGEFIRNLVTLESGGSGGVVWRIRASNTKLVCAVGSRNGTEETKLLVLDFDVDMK
# GPR151 ag: human GPR151 activation | Q8TDV0 | PathHunter beta-arrestin GPR151 cells, luminescence | activation, % at 11.2 µM | hit rate 1% among 650,000; in the data active means activation above about 4.9%;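 further: 0% = median of compound wells and 100% = cells with positive control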
# TEAD-YAP block: TEAD-YAP interaction inhibition. HEK-TIYL cells, TEAD-Gal4/YAP UAS-luciferase luminescence. inhibition, % at 9.12 µM. hit rate 1.4% among 640,000; in the data active means inhibition above about 32%;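 further: 0% = median of test compound wells and 100% = reference inhibitor wells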
# MITF inh: human MITF inhibition, primary screen; hit rate 0.91% among 650,000; inhibition, % at 2.6 µM; AID 1259374; AlphaScreen MITF homodimerization, bead proximity signal; in the data active means inhibition above about 50%;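 further: 0% = vehicle wells with protein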
# * hit, by the source's call.
SMILES,FBW7 act,GPR151 ag,TEAD-YAP block,MITF inh
COc1ccc(N2CCN(S(=O)(=O)c3ccc(C)cc3)CC2)c([N+](=O)[O-])c1,0,-1,-2,-1
COc1cc(C)ccc1OCCCOc1ccccc1C(=O)O,1,-1,37*,-11
N/C(=N\OC(=O)c1ccc(F)cc1)c1ccccn1,0,-8,56*,5
COc1cccc(NC(=O)CSc2nnc(-c3cccnc3)n2-c2ccccc2C)c1,0,0,-2,11
N#C/C(=C\c1ccc(-c2cccc([N+](=O)[O-])c2)o1)C(N)=O,0,1,8,7
CC(NC(=O)Cn1ncn2nc(-c3cccs3)cc2c1=O)C12CC3CC(CC(C3)C1)C2 (centres undefined),0,1,1,6
O=C(Nc1ccc2[nH]ncc2c1)c1cccnc1OC1CCN(Cc2ccccc2)CC1,0,0,-1,-2
Cc1ccc(Oc2ccc(-c3cnc4ccccc4n3)cc2[N+](=O)[O-])cc1C,1.9*,0,14,1
Cc1nc2c(c(=O)[nH]1)CN(C(=O)C1(c3ccc(Cl)cc3)CCC1)CC2,0,2,-4,5
Cc1ccc(C(N)=O)c2c1CC(C)(C)O2,0,0,0,-17
O=C(Nc1ccc2ccccc2c1)c1ccc(C2CCCCC2)cc1,0,1,34*,-2
CSc1ccccc1Nc1ncnc2c1cnn2-c1ccccc1,0,2,-27,-3
Cc1ccc(Nc2nc3nonc3n3nnnc23)cc1C,0,-1,-8,16
COc1cc(CN2CCN(Cc3cccc(C)c3)CC2)cc(OC)c1OC,-1,0,-4,42
Cc1ccc(N2CCN(C(=O)c3cc4cc(Br)ccc4oc3=O)CC2)cc1C,0,-1,-1,7
Clc1ccc(-c2cn3c(n2)sc2ccccc23)cc1,2.7*,-2,31,-18
O=C(N/N=C\c1cccc([N+](=O)[O-])c1O)c1cnccn1,-1,1,-7,77*
COC(=O)c1sc(N)c(C(=O)OC)c1COC(=O)c1c(C)noc1C,0,-1,46*,9
Cc1ccc(N2CCN(C(=O)CC(C)(C)CC3=NS(=O)(=O)c4ccccc4N3)CC2)c(C)c1,0,0,47*,7
COc1ccc(Br)cc1/C=C/C(=O)c1cccc(NC(C)=O)c1,0,4,75*,13
CCOC(=O)c1[nH]c(C)c(C(=O)/C=C/c2ccc(N(C)C)c([N+](=O)[O-])c2)c1C,0,1,50*,13
C=CCNCCCOc1ccc(C(C)C)c(C)c1,0,-3,42*,37
COc1cc2c(-c3ccccc3)c(C)oc2cc1CN1CCN(C)C(CCO)C1 (centres undefined),0,1,-14,11
COc1ccc(NS(=O)(=O)c2ccc(SC)cc2)cc1OC,0,0,44*,-11
O=C(Nc1cccc(NCc2ccc3c(c2)OCO3)c1)c1ccccc1Cl,0,0,10,4
SMILES,FBW7 act,GPR151 ag,TEAD-YAP block,MITF inh
Cc1ccc(O)c(N=Nc2ncn[nH]2)c1,-2,3,80*,47
Cc1ccc2nc(N(Cc3ccccn3)C(=O)Cc3ccc(F)cc3)sc2c1,0,0,-7,-16
CCN(CC)CC(O)CN1CCN(c2ccc(OC)cc2)CC1 (centres undefined),0,-1,2,55*
COCCN1Cc2cccc(C(=O)Nc3ccc(OC)c(OC)c3)c2C1=O,1,-1,-2,8
O=C(c1ccccc1F)N1CCN(CC2CC3C=CC2C3)CC1 (centres undefined),0,0,5,39
CN1C(=O)S/C(=C\c2ccc(OCC(=O)O)c(I)c2)C1=O,0,0,-5,-2
O=C(Nn1c(-c2ccc(Br)cc2)nc2ccccc2c1=O)c1cc(-c2ccccc2)nc2ccccc12,0,-2,-5,17
CCCNc1nc(Nc2ccc(-n3ccnc3)cc2)nc2c1ncn2-c1ccsc1,0,-1,51*,-8
COc1ccc(Cc2nnc3n2N=C(c2ccc4c(c2)OCCO4)CS3)cc1OC,0,-1,-18,1
CCc1ccccc1NC(=O)CN(C)C(=O)CN1CCSc2ccccc21,0,2,5,12
O=C(Nc1cccc(Cl)c1)c1ccc(Cl)c([N+](=O)[O-])c1,0,-1,45*,27
O=C(CSc1nc2ccc(NC(=O)c3ccccc3Cl)cc2s1)Nc1cccc([N+](=O)[O-])c1,0,0,32*,10
Oc1ccc(Br)cc1/C=N/NC(=S)Nc1cccnc1,-1,0,12,57*
Cc1ccc(NS(=O)(=O)c2cc(C(=O)O)ccc2F)cc1,0,1,2,-10
COc1cccc(NC(=O)c2ccc(NCc3ccccc3Cl)c([N+](=O)[O-])c2)c1,0,0,52*,13
CCOc1ccccc1N(C)S(=O)(=O)c1ccc2[nH]cc(C(=O)NCc3cccnc3)c(=O)c2c1,0,0,63*,15
COc1ccc(-c2nsc3c(N4CCN(C)CC4)ncnc23)cc1,0,0,38*,-8
c1csc(-c2cn3nc4c(nc3n2)CCCC4)c1,0,-6,34*,2
COc1cc([C@@H]2c3cc4c(cc3[C@H](O)[C@H]3COC(=O)[C@H]23)OCO4)cc(OC)c1OC,0,4,43*,4
c1ccc(COc2ccc(C3Oc4ccccc4C4CC(c5cccc6ccccc56)=NN43)cc2)cc1 (centres undefined),0,-2,-10,4
COc1cc([N+](=O)[O-])c2ncccc2c1,-2,-1,16,70*
O=C(CN1CC(=O)N2CCCC2C1=O)NCc1ccccc1 (centres undefined),0,-2,5,12
O=C(Cc1ccc(Cl)cc1)Nc1ccc2oc(-c3ccccc3F)nc2c1,0,-1,-13,2
O=C1C(c2ccccc2F)N(C2CCCCCCC2)C(=O)CN1C1CCCCCC1 (centres undefined),0,0,1,5
CN(c1ccc(Br)cc1)S(=O)(=O)c1cc2c(cc1Cl)NC(=O)CO2,0,2,1,8
SMILES,FBW7 act,GPR151 ag,TEAD-YAP block,MITF inh
CCNCC(=O)Nc1nnc(-c2ccccc2)o1,0,-1,-13,10
Cc1nc(SCc2ccc(OC(C)C)cc2)n[nH]1,0,-5,95*,15
CC(C)c1ccc(Nc2nccn3c(-c4ccoc4)cnc23)cc1,2.3*,-1,-10,7
O=C(Nc1ccc2c(c1)CN(C1CCSCC1)CC2)C1(c2ccccc2)CC1,0,0,1,-18
O=C(CCC(=O)c1ccc(Br)cc1)Nc1cccnc1,0,-1,-5,5
CCOc1ccc(NC(=O)CSc2nc3ccccc3n2S(=O)(=O)c2ccc(Cl)cc2)cc1,0,0,-3,-9
O=C(/C=C/Nc1ccc(O)cc1)c1ccc(Cl)cc1,0,0,-25,9

# Source: PubChem BioAssay
